From PubChem
This is a sample that favours compounds with a hit; in the whole collection about 10% have one here.
HP1b binding inh: inhibitors of HP1-beta chromodomain binding to methylated histone tails. P83916. AlphaScreen HP1-beta / biotin-H3K9me3 peptide binding. Potency, µM (top dose mostly 114 µM), for the others: at the highest dose activity change, negative = inhibition, actives largely listed as inhibitors. 0.56% of 390,000 active. AID 540317; note: nearly all actives have a fitted effect of over 70% in size
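AlphaScreen: HP1-beta (50 nM) preformed 30 min with biotin-H3(1-18)K9me3 peptide (50 nM) in PBS pH 7.4, 0.01% Tween-20. Compound added for 30 min at RT, then streptavidin donor/nickel chelate acceptor beads (10 ug/mL) for 30 min.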
G9a inh: inhibitors of human histone lysine methyltransferase G9a; G9a H3K9 monomethylation, AlphaScreen, 2 h; Potency, µM (highest dose often 102 µM), for the others: at the highest dose activity, negative = inhibition, actives largely listed as inhibitors; 8.8% of 350,000 active; note: % is set by controls: 0 for no effect and ±100 for the full control effect; nearly all actives have a fitted effect of over 75% in size
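Chemiluminescent proximity detection of H3K9 monomethylation, read after 10 min bead incubation in the dark. Reaction: 20 nM G9a, 500 nM biotin-H3K9 peptide, 20 uM SAM cofactor, 2 h, room temperature, following 15 min enzyme-compound preincubation.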
GLS inh: inhibitors of human glutaminase (GLS); O94925; GLS enzymatic activity, qHTS titration; Potency, µM (doses to about 45.5 µM), for the others: top-dose activity change, negative = inhibition, most hits filed as inhibitors; 0.21% of 410,000 active; AID 624170; note: % is set by controls: 0 for no effect and ±100 for the full control effect
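Glutamate formation by hKGA was monitored fluorometrically using coupled glutamate oxidase, HRP and Amplex Red. Substrate was added as 1 mM L-glutamine solution; incubation was 30 min at RT after an initial read.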
JMJD2A Tudor: blocks the human JMJD2A Tudor domain; 4.4% of 390,000 active; Potency, µM (top dose mostly 114 µM), inactives show at the top dose activity change, negative = inhibition, actives largely listed as inhibitors; AID 504339; AlphaScreen JMJD2A-Tudor / H3K4me3 peptide binding; O75164; note: % is set by controls: 0 for no effect and ±100 for the full control effect; nearly all actives have a fitted effect of over 50% in size
BAZ2B block: BAZ2B (human) inhibition. 4.4% of 360,000 active. AlphaScreen BAZ2B-H3K14Ac peptide displacement. Potency, µM (doses to about 114 µM), for inactives: at the top dose activity change, negative = inhibition, most hits filed as inhibitors; note: % is set by controls: 0 for no effect and ±100 for the full control effect; nearly all actives have a fitted effect of over 60% in size
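Inhibition is scored as reduced AlphaScreen emission. The BAZ2B/b-H3(5-23)K14Ac complex (50 nM each) in PBS pH 7.4, 0.01% Tween-20 meets compound (up to 110 uM) for 30 min at RT before bead addition.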
* = called active by the depositor; [ ] = remark or other dose. Calls come from the whole dose curve; as a rule, active = well fitted curve in the direction sought with a large enough effect; inconclusive = small, poorly fitted or top-dose-only effect, or another doubt; inactive = no such curve, though single readings can be large; an effect the other way counts as inactive or inconclusive. Potency is the fitted concentration of half-maximal effect.

Results for COC(=O)C1=COC(C)C2CN3CCc4c([nH]c5ccccc45)C3CC12 (stereo not drawn) ?
HP1b binding inh: -1.1%; G9a inh: 44.7µM*; GLS inh: -1.0%; JMJD2A Tudor: inconclusive; BAZ2B block: inconclusive

Results for NC(c1csc(Nc2ccc(C(=O)NCCO)cc2)n1)C1CCCCC1 (stereo not drawn) ?
GLS inh: 26.1%

How did CCOc1ccccc1NS(=O)(=O)c1c(C)nc2sccn2c1=O do in these assays?
HP1b binding inh: 35.7%; G9a inh: 6.6%[59 µM]; GLS inh: 19.9%; JMJD2A Tudor: 2.9%; BAZ2B block: -10.1%

Results for S=c1[nH]nc(-c2ccc3ccccc3n2)n1Cc1ccccc1 ?
HP1b binding inh: 29.2%; G9a inh: inconclusive; GLS inh: -11.4%; JMJD2A Tudor: -17.1%; BAZ2B block: 5.0%

What do the screens show for `O=C(NCCCN1CCOCC1)c1sc2cc([N+](=O)[O-])ccc2c1Cl`?
HP1b binding inh: inconclusive; G9a inh: 0.891µM*; GLS inh: 0.0%; JMJD2A Tudor: 79.4µM*; BAZ2B block: -31.8%

What do the screens show for `Cc1cccc(N=N/C(=C\O)C(=O)c2ccc(Br)cc2)c1`?
HP1b binding inh: -9.5%; G9a inh: 11.2µM*; GLS inh: -2.1%; JMJD2A Tudor: inconclusive; BAZ2B block: inconclusive

What do the screens show for `O=C(CN1CCN(Cc2ccccc2)CC1)c1c[nH]c2ccccc12`?
HP1b binding inh: 55.1%; G9a inh: 39.8µM*; GLS inh: -8.0%; JMJD2A Tudor: 1.5%[11.4 µM]; BAZ2B block: -5.0%

How did NS(=O)(=O)c1ccc(NC(=O)c2ccc3c(c2)OCO3)cc1 do in these assays?
HP1b binding inh: 26.0%; G9a inh: inconclusive; GLS inh: -5.2%; JMJD2A Tudor: 6.6%; BAZ2B block: -30.7%

Results for O=C(CSc1nnc(NC(=O)c2ccco2)s1)Nc1ccccc1 ?
HP1b binding inh: 48.0%; G9a inh: -7.9%; GLS inh: -2.1%; JMJD2A Tudor: -8.7%; BAZ2B block: -5.6%

How did OCCCn1c(-c2ccccc2)n[nH]c1=S do in these assays?
HP1b binding inh: 24.4%; G9a inh: 7.94µM*; GLS inh: -9.3%; JMJD2A Tudor: 28.2µM*; BAZ2B block: -2.9%

What do the screens show for `CCO[C@H]1OC(C(=O)O)=C[C@@H](C)[C@@H]1CCCO`?
HP1b binding inh: 0.0%; G9a inh: -1.0%[59 µM]; GLS inh: 2.9%; JMJD2A Tudor: -17.4%; BAZ2B block: -1.2%

Results for COc1ccc(Cl)cc1N=C1NC(=O)CC(C(=O)Nc2ccccc2C(F)(F)F)S1 (stereo not drawn) ?
HP1b binding inh: 10.1%; G9a inh: inconclusive; GLS inh: -6.4%; JMJD2A Tudor: -21.3%; BAZ2B block: -27.0%

Results for Cc1ccc(S(=O)(=O)C(CNC(=O)C(=O)NCCc2ccccc2)c2cccs2)cc1 (stereo not drawn) ?
HP1b binding inh: 33.4%; G9a inh: 15.9%[59 µM]; GLS inh: 1.4%; JMJD2A Tudor: -14.3%; BAZ2B block: -7.6%

How did COc1ccccc1NC(=O)C1=C(C)Nc2nc(SCc3ccccc3F)nn2C1c1cccnc1 (stereo not drawn) do in these assays?
HP1b binding inh: 15.6%; G9a inh: -11.8%[59 µM]; GLS inh: -8.2%; JMJD2A Tudor: -10.2%; BAZ2B block: -28.8%

What do the screens show for `N#Cc1ccccc1OCC(=O)NC(=O)NCc1ccco1`?
HP1b binding inh: -6.8%; G9a inh: -4.2%[59 µM]; GLS inh: -10.5%; JMJD2A Tudor: -32.4%; BAZ2B block: inconclusive

Results for CC(C)(CC(=O)O)CC(=O)Nc1ccccc1Oc1ccccc1 ?
HP1b binding inh: 30.5%; G9a inh: -0.2%; GLS inh: -12.3%; JMJD2A Tudor: -5.4%; BAZ2B block: -1.8%

How did CC(C)=CCCC(C)=CCN1C(=O)CN(C)C1=O do in these assays?
GLS inh: 0.8%

Results for O=C1Nc2c(c(=O)[nH]c(=O)n2Cc2ccccc2)C1(NS(=O)(=O)c1ccccc1)C(F)(F)F (stereo not drawn) ?
HP1b binding inh: 27.6%; G9a inh: 44.7µM*; GLS inh: -0.4%; JMJD2A Tudor: -3.5%; BAZ2B block: -1.0%

What do the screens show for `CN1C(=O)C(Cc2cnc[nH]2)NC1=S` (stereo not drawn)?
HP1b binding inh: 12.0%; G9a inh: 28.2µM*; GLS inh: 8.0%; JMJD2A Tudor: -17.4%; BAZ2B block: -21.9%

What do the screens show for `Cc1cc(C)c2nc3sc(=Cc4ccc(-c5ccccc5C(=O)O)o4)c(=O)n3c2c1`?
GLS inh: 12.6µM*

What do the screens show for `COc1ccc(S(=O)(=O)Nc2cccc(S(=O)(=O)N3CCCC3)c2)cc1OC`?
HP1b binding inh: 2.2%; G9a inh: 3.8%; GLS inh: 6.3%; JMJD2A Tudor: -12.4%; BAZ2B block: 9.9%

What do the screens show for `CC1=NOC(=O)/C1=C\c1ccc(-c2cccc(Cl)c2)o1`?
HP1b binding inh: -0.1%; G9a inh: 25.1µM*; GLS inh: -24.5%; JMJD2A Tudor: inconclusive; BAZ2B block: inconclusive

What do the screens show for `CCOc1ccccc1NC(=O)c1c(NC(=O)COc2ccccc2)sc2c1CCCC2`?
HP1b binding inh: 22.0%; G9a inh: -0.3%[59 µM]; GLS inh: -5.5%; JMJD2A Tudor: -1.6%; BAZ2B block: 0.5%

How did CCCNC(=O)Cc1c(C)n(C(=O)c2ccc(Cl)cc2)c2ccc(OC)cc12 do in these assays?
HP1b binding inh: 23.8%; GLS inh: 1.5%; JMJD2A Tudor: -11.6%; BAZ2B block: 0.5%

How did Cc1cc(Cl)cc(Br)c1OCCCCn1cncn1 do in these assays?
HP1b binding inh: inconclusive; G9a inh: inconclusive; GLS inh: 0.8%; JMJD2A Tudor: 3.55µM*; BAZ2B block: 50.1µM*

What do the screens show for `CCCCn1c(N)c(N(CCOC)C(=O)c2c(CC)noc2C)c(=O)[nH]c1=O`?
HP1b binding inh: 28.9%; G9a inh: -2.5%[12.7 µM]; GLS inh: 16.0%; JMJD2A Tudor: -6.1%; BAZ2B block: 7.2%

What do the screens show for `O=S(=O)(c1ccc(Cl)c(NC(=S)N/N=C/c2ccc(O)cc2)c1)N1CCOCC1`?
HP1b binding inh: -23.4%; G9a inh: 1.41µM*; GLS inh: 20.1%; JMJD2A Tudor: inconclusive; BAZ2B block: -38.4%

How did O=C1c2ccccc2C(=O)N1N(c1ccccc1)c1ccccc1 do in these assays?
HP1b binding inh: -13.9%; GLS inh: 16.7%; JMJD2A Tudor: -32.6%

Results for Cc1ccc(S(=O)(=O)c2nc(-c3ccc(F)cc3)oc2SCC(=O)NC2CCCCC2)cc1 ?
HP1b binding inh: 51.6%; G9a inh: -8.9%[59 µM]; GLS inh: 5.2%; JMJD2A Tudor: 1.0%; BAZ2B block: 30.4%
